Compound activity from PubChem BioAssay.
Hits are enriched below; roughly 2.9% of the tested compounds scored in any of these assays.
pPAFAH FP inh – pPAFAH enzyme inhibitors, primary screen, biochemical, fluorescence polarization, human. AID 463082, 2010. actives 1.5% (n = 330,000). recombinant pPAFAH, FP-rhodamine probe fluorescence polarization. inhibition, % at 3.39 µM;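 active = inhibition above the mean inhibition across the screen plus 3 SD, cut at about 25% in these data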;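 note: inhibitors block binding of the rhodamine activity-based probe so polarization drops; 0% = enzyme with DMSO and 100% = wells lacking pPAFAH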
PAFAH2 FP inh – PAFAH2 enzyme inhibitors, primary screen, biochemical, fluorescence polarization, human. recombinant PAFAH2, FP-rhodamine activity probe. inhibition, % at 3.39 µM. actives 0.99% (n = 340,000);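 active = inhibition above the mean over all tested compounds plus 3 SD, cut at about 30% in these data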;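 note: inhibitors block probe labeling of enzyme so polarization drops; 0% = enzyme with DMSO and 100% = wells lacking PAFAH2 protein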
PME-1 inh – PME-1 inhibitors via competitive probe labeling, primary screen, biochemical, fluorescence polarization, FP-Rh probe, HTS. Protein phosphatase methylesterase 1 (Homo sapiens), Q9Y570. recombinant PME-1. inhibition, % at 5.9 µM. actives 0.53% (n = 320,000). AID 2130, 2009;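 active = inhibition above the campaign mean of all compounds plus 3 SD, cut at about 26% in these data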;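 note: competitive labeling of PME-1 active site by serine hydrolase directed probe; 0% = PME-1 with DMSO and 100% = wells lacking PME-1 enzyme; inhibitors block probe labeling so polarization falls and inhibition rises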
Target sequence (Q9Y570 whole entry, looked up): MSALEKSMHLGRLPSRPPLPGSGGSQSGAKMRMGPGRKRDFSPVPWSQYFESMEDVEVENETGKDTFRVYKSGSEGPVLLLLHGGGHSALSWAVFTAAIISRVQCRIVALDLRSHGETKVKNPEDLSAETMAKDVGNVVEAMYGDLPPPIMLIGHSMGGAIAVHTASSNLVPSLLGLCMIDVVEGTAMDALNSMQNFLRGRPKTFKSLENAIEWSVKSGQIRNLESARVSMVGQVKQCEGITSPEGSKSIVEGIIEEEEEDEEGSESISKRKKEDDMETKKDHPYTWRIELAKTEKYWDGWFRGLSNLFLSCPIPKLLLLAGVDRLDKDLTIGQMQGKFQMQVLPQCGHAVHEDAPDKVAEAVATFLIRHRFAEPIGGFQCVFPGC
PAFAH1B2 FP inh – PAFAH1B2 enzyme inhibitors, primary screen, biochemical, fluorescence polarization, human; Platelet-activating factor acetylhydrolase IB subunit alpha2 (Homo sapiens), P68402; AID 492953, 2010; recombinant PAFAH1B2, FP-rhodamine activity probe; actives 1.2% (n = 340,000); inhibition, % at 3.39 µM;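 active = inhibition above the mean of all tested compounds plus 3 SD, cut at about 24% in these data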;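 note: 0% = enzyme with DMSO and 100% = wells lacking PAFAH1B2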
Fam108B counter – mouse Fam108B serine hydrolase inhibitors, primary screen, counter-screen for RBBP9 inhibitor project, biochemical, fluorescence polarization. recombinant Fam108B, FP-Rh probe fluorescence polarization. inhibition, % at 9.51 µM. actives 0.33% (n = 300,000). AID 1947, 2009;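 active = inhibition above the screen mean inhibition plus 3 SD, computed separately per campaign, cut at about 18% in these data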;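 note: inhibitors lower polarization as less probe binds the enzyme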
PAFAH1B3 FP inh – PAFAH1B3 enzyme inhibitors, primary screen, biochemical, fluorescence polarization, human. actives 0.28% (n = 340,000). Platelet-activating factor acetylhydrolase IB subunit alpha1 (Homo sapiens), Q15102. inhibition, % at 3.39 µM. recombinant PAFAH1B3, FP-rhodamine probe;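 active = inhibition above the screen-wide average of all tested compounds plus 3 SD, cut at about 25% in these data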;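 note: 0% = enzyme with DMSO only and 100% = wells lacking PAFAH1B3 protein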
Target sequence (Q15102 whole entry, looked up): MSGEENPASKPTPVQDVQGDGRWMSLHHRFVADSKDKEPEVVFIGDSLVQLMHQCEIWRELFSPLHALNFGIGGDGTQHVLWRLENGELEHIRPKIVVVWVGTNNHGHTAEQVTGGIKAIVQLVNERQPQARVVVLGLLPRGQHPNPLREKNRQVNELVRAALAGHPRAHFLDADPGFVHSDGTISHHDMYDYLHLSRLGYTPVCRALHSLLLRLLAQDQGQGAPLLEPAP
* = called active by the depositor; . = no result given.

SMILES | pPAFAH FP inh | PAFAH2 FP inh | PME-1 inh | PAFAH1B2 FP inh | Fam108B counter | PAFAH1B3 FP inh
Cc1noc(C)c1C(=O)N1CCCC(C(=O)c2cccc(C(F)(F)F)c2)C1 (stereo not given) | -6.7 | 7.0 | -3.7 | -1.8 | -3.7 | 1.1
N#CC1(NC(=O)Cn2cc(C(F)(F)F)cc(Cl)c2=O)CCCCC1 | 2.9 | -5.4 | -1.4 | 0.9 | 1.6 | 6.2
O=[N+]([O-])c1ccc(N/N=C/c2ccc(O)c(O)c2O)c(S(=O)(=O)N2CCOCC2)c1 | . | 12.6 | . | 6.6 | . | 11.3
CC1CCCC(NC(=O)c2cccc(S(=O)(=O)NCc3ccccc3)c2)C1C (stereo not given) | 3.3 | 1.1 | 3.2 | 30.0* | . | -0.3
COc1ccccc1Nc1ccc2c(O)cc(S(=O)(=O)O)cc2c1 | . | 75.4* | . | 34.0* | . | 75.4*
CC12CC3CC(C)(C1)CC(C(=O)NC1=NCCS1)(C3)C2 | 0.4 | -1.7 | 4.5 | 27.8* | 4.1 | 4.8
CCOC(=O)c1sc(N=NC2=C(O)CCCC2=O)c(C(=O)OCC)c1C | 27.7* | 10.1 | 7.6 | -5.4 | 8.2 | 1.7
NC(=O)CSc1nnc(NC(=O)C23CC4CC(CC(C4)C2)C3)s1 | 8.5 | 8.2 | -7.2 | 27.9* | -1.5 | 3.4
CC(C)=CCc1c(O)ccc2c1OC(c1ccc(O)c(O)c1)CC2=O (stereo not given) | 20.5 | 7.4 | -17.9 | 5.8 | -4.8 | 14.6
CCOc1ccccc1C=C1SC(=S)N(CC)C1=O | . | -1.8 | . | -2.7 | . | 12.1
COc1ccc(N=C2NC(=O)/C(=C\C=C\c3ccco3)S2)cc1 | . | 22.6 | . | 2.8 | . | 6.1
COc1ccc(C(=O)NC(CCSC)C(=O)NC2CC2)cc1 (stereo not given) | -1.2 | -3.3 | -0.5 | 5.2 | . | 4.0
CN(Cc1ccccc1)C(=O)c1cccc(NC(=O)Cc2cccc(NC(=O)C3CCN(C(=O)c4ccccc4)CC3)c2)c1 | . | 5.2 | . | 2.3 | . | -2.8
CCOc1cccc(CNc2ccc(O)cc2)c1OCc1ccc(Cl)cc1 | 32.6* | 7.6 | 22.2 | 3.0 | 16.7 | 7.9
CCn1c(SCC(=O)Nc2ccc(OC)cc2)nc2c(c1=O)SCC2 | 4.9 | 2.8 | 1.2 | 3.3 | 1.6 | 2.6
Cc1nc(NC(=O)CSc2nnc(N)s2)c(Cl)cc1Cl | -6.7 | 5.3 | -5.6 | 0.4 | 0.8 | 5.4
O=C(CSc1nc2ccccc2n1-c1ccccc1)NCC1CCCO1 (stereo not given) | 27.9* | 4.0 | 2.0 | -1.2 | 0.7 | 2.5
O=C(Nc1ccc(Cl)cc1)[C@@H]1[C@@H]2C(=O)N(c3ccc4ccccc4c3)C(=O)[C@@H]2[C@H]2C=CC=NN21 | 29.4* | 32.8* | -7.1 | 4.5 | -5.7 | 4.2
CC(C)CC(=NNC(=O)c1ccncc1)c1cc(Cl)ccc1O | . | -9.3 | . | 29.2* | . | 8.3
CC(C)NC(=O)NC(=O)COC(=O)c1ccc(S(=O)(=O)Nc2ccccc2)cc1 | 25.0* | 10.0 | 6.0 | 0.9 | -5.4 | 5.7
CC(C)(C)c1cc(OC(=O)C2CCCC2)ccc1O | -2.7 | 3.8 | 2.9 | 92.3* | 0.7 | 12.5
CCNC(=O)NC(=O)CSc1ccc(S(=O)(=O)N2CCCCC2)cn1 | -0.2 | -2.8 | 4.2 | 8.9 | . | 7.2
O=C(NC1CCN(C(=O)c2cccc([N+](=O)[O-])c2)CC1)c1ccccc1 | -0.4 | 2.6 | -2.2 | -0.8 | -1.6 | 11.9
CCCS(=O)(=O)Nc1ccc(N2CCCCC2)c(S(=O)(=O)Nc2ccccc2OC)c1 | . | -3.6 | . | -3.1 | . | -9.7
Cc1cc(NC(=O)CSc2nc3ccccc3c(=O)n2C2CCCC2)no1 | 30.2* | -2.5 | 26.8* | -0.2 | 1.1 | 2.1
SMILES | pPAFAH FP inh | PAFAH2 FP inh | PME-1 inh | PAFAH1B2 FP inh | Fam108B counter | PAFAH1B3 FP inh
CC1CCN(C(=O)CCCl)c2ccccc21 (stereo not given) | . | 0.9 | . | 0.4 | . | -1.7
COc1ccc(C(=O)NC(=S)Nc2ccc3[nH]c(=O)[nH]c3c2)c(OC)c1 | 0.5 | -4.8 | -3.7 | 3.7 | 5.2 | 2.0
O=C(c1cc(S(=O)(=O)N2CCN(c3ccccc3)CC2)ccc1Cl)N1CCCCCCC1 | 31.5* | -0.5 | 18.5 | 6.2 | -0.9 | 0.1
COc1ccc(C(C)(C)C)cc1NC(=O)Cn1cnnn1 | 1.7 | 8.4 | -3.8 | 7.2 | -3.9 | 5.2
CCOc1cc(C=O)ccc1OCCSc1ccc(Cl)cc1 | 13.1 | -2.5 | -1.8 | 54.1* | 0.1 | -1.4
CCOC(=O)C1CCN(CCC(=O)Nc2ccc(C)cc2)CC1 | 3.1 | 2.6 | -0.5 | 1.8 | 0.8 | 2.4
Oc1ccc(N=Nc2ccc3c(c2)OCCO3)c2cccnc12 | 32.9* | 0.1 | -0.2 | -0.3 | 1.1 | 6.0
COc1cccc(NC(=O)CN(C)C(=O)c2cc(S(=O)(=O)N3CCCCCC3)ccc2OC)c1 | 6.8 | -7.0 | 7.4 | 4.4 | . | 1.2
COc1ccc(Nc2nc(-c3sc(C)nc3C)cs2)c(OC)c1 | 26.6* | 8.8 | 2.1 | 6.2 | 6.7 | -5.0
CCN1C(=O)c2cccc3c(S(=O)(=O)Nc4ccccc4)ccc1c23 | 25.4* | 10.7 | -6.4 | 1.9 | -3.8 | -1.6
O=C(CCNS(=O)(=O)c1ccccc1)OCc1nnc(-c2ccccc2)o1 | 29.6* | 2.4 | 2.7 | 2.1 | -0.7 | 2.8
CC(C)(C)NC(=S)N/N=C/c1cc(Br)c(O)c(Br)c1 | 34.4* | 6.3 | 6.7 | 17.3 | 10.8 | 7.5
COc1ccc(CC(=O)NC(c2ccccc2)c2ccc(C)cc2)c(OC)c1 (stereo not given) | 1.6 | 2.1 | 0.4 | 9.5 | 0.0 | -0.2
CCOc1ccc(NS(=O)(=O)c2ccc3c(c2)oc(=O)n3C)cc1 | 27.9* | -0.5 | 2.1 | 4.2 | -1.0 | 3.2
COc1cccc(OCC(=O)NCC2CCCO2)c1 (stereo not given) | 3.5 | 3.7 | . | 6.6 | . | 12.0
CC1CCN(S(=O)(=O)c2cccc(C(=O)Nc3nncs3)c2)CC1 | -2.0 | 5.0 | -2.8 | 25.8* | 2.2 | 5.7
CCc1nc2ccccc2c(C(=O)OCc2nc3ccccc3c(=O)[nH]2)c1C | -2.8 | -3.2 | . | -5.4 | . | 1.4
O=C(COC(=O)CCNS(=O)(=O)c1ccccc1F)Nc1nnc(-c2ccccc2)o1 | 32.7* | 9.5 | 1.0 | 0.6 | -0.5 | 11.0
CCCCn1c(C23CC4CC(CC(C4)C2)C3)n[nH]c1=S | 1.8 | 4.5 | 4.4 | 28.7* | -0.4 | -0.9
Cc1cccc(Oc2cc(NC(=O)Cn3cnc([N+](=O)[O-])n3)cc([N+](=O)[O-])c2)c1 | 29.0* | -13.4 | 5.2 | 1.3 | -3.8 | -1.8
